Records with an inconclusive call do not appear. A number with no mark means an inactive call. The source made the active and inactive calls. The call rests on the fitted dose curve; in most records, active means well fitted inhibition curve with a large enough effect; inconclusive means small, poorly fitted or top-dose-only effect; inactive means flat fitted curve, though single readings scatter.
The molecules below were run against Calcium and integrin-binding protein 1 (Homo sapiens) (UniProt Q99828) (assay: Primary qHTS for Identification of Calcium Integrin Binding Protein 1 (CIB1) Competitor (AID 1508620;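 further: GST tagged CIB1 binding a fluorescein labelled alphaIIb integrin peptide tracer; top concentration of the series differs between compounds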)). Settings: CIB1-GST / FITC-alphaIIb peptide fluorescence polarization; series mostly up to 114 µM; activity change, negative = inhibition: at the top concentration.
Chain of Calcium and integrin-binding protein 1 (Homo sapiens) (Q99828 whole entry, looked up): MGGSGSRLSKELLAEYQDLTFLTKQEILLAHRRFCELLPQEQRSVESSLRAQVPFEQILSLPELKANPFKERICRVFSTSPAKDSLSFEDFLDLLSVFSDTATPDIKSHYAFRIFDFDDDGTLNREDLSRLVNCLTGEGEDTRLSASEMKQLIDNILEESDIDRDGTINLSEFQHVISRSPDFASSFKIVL
Method in brief: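 CIB1-GST (1 uM final) and compound incubated 15 min at room temperature before adding FITC-alphaIIb peptide tracer (100 nM final). Competition for binding read by fluorescence polarization (ex 480, em 540) after another 15 min at room temperature.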
With `Cc1cc2c(s1)c1cnn(Cc3ccc(F)c(C)c3)c(=O)c1n2C` the “activity change, negative = inhibition” value was 7.04%.
`FC1(F)Oc2ccc(-c3ccc4ncnc(NCc5cccs5)c4c3)cc2O1` was tested, and the “activity change, negative = inhibition” value was 4.67%.
For `COc1cccc(C2c3c(ncn(-c4cccnc4)c3=N)Oc3ccc4ccccc4c32)c1` (centres undefined), the “activity change, negative = inhibition” value was 2.7%.
For `O=C(Nc1ncc(Cc2ccc(C(F)(F)F)cc2)s1)c1cccc(-c2ccccc2)c1`, the “activity change, negative = inhibition” value was -3.4%.
With `COc1ccc(C2Nc3ccccc3C(=O)N2Cc2ccccc2OC)cc1COc1ccc(NC(C)=O)cc1` (centres undefined) the “activity change, negative = inhibition” value was 2.01%.
For `Cc1cc(C)nc(NC(=S)N2CCN(c3ccc(Cl)nn3)CC2)c1`, the “activity change, negative = inhibition” value was 0.476%.
In the case of `O=C(O)c1ccc(S(=O)(=O)N[C@H](Cc2ccc(C(F)(F)F)cc2)C(=O)O)cc1`, the “activity change, negative = inhibition” value is reported as -4.4%.
`CC(=O)Nc1sc2c(c1-c1nc3ccccc3s1)CCS(=O)(=O)C2` was tested, and the “activity change, negative = inhibition” value was 4.25%.
In the case of `CC(C)c1ccccc1-c1nc(NCC2CCN(c3cccnc3)CC2)c2ccccc2n1`, the “activity change, negative = inhibition” value is reported as 95.1%.
In the case of `O=[S+]([O-])(Nc1ccc2ccccc2c1)c1ccc(NCc2ccc(Cl)cc2O)cc1`, the “activity change, negative = inhibition” value is reported as 6.11%.
With `C=CCNc1oc(-c2cccnc2)nc1C#N` the “activity change, negative = inhibition” value was -0.52%.
With `Cc1ccc(NS(=O)(=O)c2ccc3c(c2)N(C)C(=O)CO3)cc1C` the “activity change, negative = inhibition” value was -1.97%.
In the case of `Cc1c(P(=O)(c2ccccc2)c2ccccc2)c2ccccc2n1C`, the “activity change, negative = inhibition” value is reported as -13.2%.
In the case of `N#Cc1ccc(-c2ccc(CNc3ccc(N4CCC(C#N)CC4)cc3)o2)cc1`, the “activity change, negative = inhibition” value is reported as -11.1%.
For `COc1ccccc1C1=Nn2c(nnc2-c2ccccc2C)SC1`, the Potency was “inactive”.
`COc1cccc(NC(=S)N2CCN(c3cccc(C(F)(F)F)n3)CC2)n1` was tested, and the “activity change, negative = inhibition” value was 3.17%.
With `CC(=O)c1ccc(N2CCN(S(=O)(=O)c3ccc4c(c3)n(C)c(=O)n4C)CC2)cc1` the “activity change, negative = inhibition” value was 17%.
With `O=C(Nc1ccccc1)Nc1nnc(-c2ccncc2)s1` the “activity change, negative = inhibition” value was 6.04%.
In the case of `Cc1noc(C)c1-c1ccc2ncnc(NCc3ccc(F)cc3)c2c1`, the “activity change, negative = inhibition” value is reported as 1.07%.
For `COc1cccc(C2c3c(ncn(-c4ccc(C#N)cc4)c3=N)Oc3ccc4ccccc4c32)c1` (centres undefined), the “activity change, negative = inhibition” value was 10.1%.
`Cc1cccc(CNc2ncnc3ccc(-c4cccc(Cl)c4)cc23)c1` was tested, and the “activity change, negative = inhibition” value was -1.97%.
In the case of `CC(=O)Nc1sc2c(c1-c1nccs1)CCNC2`, the “activity change, negative = inhibition” value is reported as 7.87%.
With `Cc1ccc(-c2ccc(=O)n(CC(=O)NCCCc3ccccn3)n2)cc1` the “activity change, negative = inhibition” value was 2.36%.
For `Fc1cc(Nc2nc(-c3ccncc3)nc3ccccc23)ccc1-c1cn[nH]c1`, the “activity change, negative = inhibition” value was 3.07%.
`Fc1cc(Nc2nc(-c3ccncc3)nc3ccccc23)ccc1OCC(F)(F)F` was tested, and the “activity change, negative = inhibition” value was 2.76%.
With `Cc1c(P(=S)(c2ccccc2)c2ccccc2)[n+]2ccccc2n1CCCc1ccccc1` the “activity change, negative = inhibition” value was -3.19%.
With `O=S1(=O)N=C(Sc2cc(C(F)(F)F)cc(C(F)(F)F)c2)c2ccccc21` the “activity change, negative = inhibition” value was -13.3%.
With `Cc1ccccc1C(=O)N1CCc2cc(-c3nc(NC(=O)Cc4ccc5c(c4)OCCO5)sc3C)ccc21` the “activity change, negative = inhibition” value was 5.22%.
`CCOC(=O)c1ccc(-c2ccc3ncnc(N(C)Cc4sccc4C)c3c2)o1` was tested, and the “activity change, negative = inhibition” value was 4.01%.
With `Cc1ccc(N2CCN(C(=S)Nc3cc(C)ccn3)CC2)cc1` the “activity change, negative = inhibition” value was -9.46%.
With `Cc1cccc(-n2cnc3cc(C(=O)NC(C)(C)C)ccc32)c1` the “activity change, negative = inhibition” value was 4.18%.
`c1csc(CNc2ncnc3ccc(-c4ccc5c(c4)OCCO5)cc23)c1` was tested, and the “activity change, negative = inhibition” value was -1.59%.
`COc1ccc(-c2ccc3ncnc(NCc4nc(C)cs4)c3c2)cc1OC` was tested, and the “activity change, negative = inhibition” value was -8.26%.
With `N#Cc1c(-c2ccc(O)cc2)no[n+]1[O-]` the “activity change, negative = inhibition” value was 4.25%.
With `CC(=O)Nc1ccc(CNc2ncnc3ccc(-c4c(C)noc4C)cc23)cc1` the “activity change, negative = inhibition” value was 1.71%.
For `c1ccc2[nH]c(-c3ccc(NCc4ccc5c(c4)OCCO5)cc3)nc2c1`, the “activity change, negative = inhibition” value was 3.15%.
With `CN(C)c1cnc2c(O)ccc(C(=O)O)c2c1` the “activity change, negative = inhibition” value was -20%.
With `COc1ccc(NC(=O)c2cnn3c(C)cc(C)nc23)cc1Cl` the “activity change, negative = inhibition” value was 1.15%.
`Cc1cc(C)n2ncc(C(=O)NC3CCC(C(C)(C)C)CC3)c2n1` (centres undefined) was tested, and the Potency was “inactive”.

From PubChem BioAssay (NCATS)
On the % scale 0 is the no-effect control and ±100 the full control effect.
